# Experimental data from PubChem BioAssay (NCI).
# Compounds without any hit were thinned out: in the full panel of roughly 83,000, 20% have a hit.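 For each line, cells grew in 96-well plates with the test compound present at a single concentration for 48 hours.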 A number with no mark means an inactive call. Calls of active or inactive are those of the source. Rule for the calls: active = growth percent below 10; inactive = the rest.
# Key:
# Test in all cases: NCI-60 one-dose screen, 48 h (100 = growth as untreated, 0 = no growth, -100 = all killed)
# Details in all cases: 10 µM unless noted
# SR leukemia = system: SR leukemia
# RPMI-8226 leukemia = system: RPMI-8226 leukemia
# OVCAR-8 ovarian = system: OVCAR-8 ovarian
# OVCAR-5 ovarian = system: OVCAR-5 ovarian
# OVCAR-4 ovarian = system: OVCAR-4 ovarian
# SK-OV-3 ovarian = system: SK-OV-3 ovarian
# IGROV1 ovarian = system: IGROV1 ovarian
# OVCAR-3 ovarian = system: OVCAR-3 ovarian
# HS 578T breast = system: HS 578T breast
# NCI/ADR-RES ovarian = system: NCI/ADR-RES ovarian
# T-47D breast = system: T-47D breast
# BT-549 breast = system: BT-549 breast
# MDA-MB-435 melanoma = system: MDA-MB-435 melanoma
# SW-620 colon = system: SW-620 colon
# MCF7 breast = system: MCF7 breast
# HCT-116 colon = system: HCT-116 colon
# HCC-2998 colon = system: HCC-2998 colon
# KM12 colon = system: KM12 colon
Structure (SMILES),growth (SR leukemia),growth (RPMI-8226 leukemia),growth (OVCAR-8 ovarian),growth (OVCAR-5 ovarian),growth (OVCAR-4 ovarian),growth (SK-OV-3 ovarian),growth (IGROV1 ovarian),growth (OVCAR-3 ovarian),growth (HS 578T breast),growth (NCI/ADR-RES ovarian),growth (T-47D breast),growth (BT-549 breast),growth (MDA-MB-435 melanoma),growth (SW-620 colon),growth (MCF7 breast),growth (HCT-116 colon),growth (HCC-2998 colon),growth (KM12 colon)
COc1cc2c3c(cc4c5c(ccc4c3c1OC)OCO5)N(CCN(C)C)C2=O,-1.44% (active),-21.7% (active),9.28% (active),-6.73% (active),-4.27% (active),2.24% (active),-11.3% (active),0.51% (active),-8.56% (active),4.67% (active),-5.03% (active),-6.3% (active),-18.5% (active),7.13% (active),0.153% (active),-12.2% (active),-45.3% (active),8.95% (active)
CC1=C(C)C(=O)C(Nc2cccc(C(=O)OC(C)(C)C)c2)=CC1=O,81.8%,75.8%,82.2%,98.3%,34.9%,90.5%,72.9%,6.18% (active),79.4%,76%,65%,82.6%,87.1%,94.8%,46%,75.2%,103%,88.7%
COc1ccc(C2CC(c3cccc(OCCCCOc4cccc(C5=NN(C(C)=O)C(c6ccc(OC)cc6)C5)c4)c3)=NN2C(C)=O)cc1 (centres undefined),39.3%,33.8%,68.2%,96.2%,20%,83.5%,83.8%,68.2%,89.3%,75.7%,40.1%,69.8%,60.3%,87.1%,39.9%,47.3%,83.1%,70.5%
CCOP(=O)(OCC)OC[C@]12CC[C@@H](C)[C@H](C)C1C1=CC[C@@H]3[C@@]4(C)CCCNC(C)(C)[C@@H]4CC[C@@]3(C)[C@]1(C)CC2 (some centres undefined),-57.7% (active),-48.9% (active),61.2%,70%,34.4%,72.7%,0.926% (active),38.4%,47.8%,20.6%,38.2%,71.7%,28.4%,-54.7% (active),-59.8% (active),-84.5% (active),-55.1% (active),18.2%
CC1=C(SCC(=O)OCCCCCC(C)C)C(=O)c2ccccc2C1=O,83.7%,61%,92.1%,113%,70.1%,104%,79.8%,74%,91.8%,100%,74.3%,94.4%,102%,99.3%,72.1%,89.7%,110%,91.2%
Cc1ccc2c(n1)C(=O)C(Cl)=C(Nc1cccc(C(=O)OC(C)(C)C)c1)C2=O,5.81% (active),28%,87.3%,130%,65.7%,97.2%,88.2%,37.5%,102%,93.9%,59.1%,102%,97.9%,64.3%,53.3%,14%,113%,
CS(=O)(=O)c1ccc(/C(=N/N=C(N)N)c2ccc(F)cc2)cc1,24.1%,91.4%,98.4%,115%,101%,108%,110%,95.6%,93.4%,95.7%,94.4%,98%,11.4%,59.9%,15.1%,33.7%,90.3%,58.2%
COc1ccc(NC(=O)CCCCCCNC(=O)C(O)(O)C(F)(F)F)cc1,15%,25.1%,22.3%,31.3%,77.7%,4.07% (active),62.4%,49.1%,56.9%,49.8%,18.7%,76.4%,38.8%,10.2%,38.4%,7.44% (active),55.9%,41.6%
C#C[C@]1(O)CC[C@H]2[C@@H]3CC=C4c5sc(Nc6cc(C)cc(C)c6)nc5CC[C@]4(C)[C@H]3CC[C@@]21C,11.6%,-27.3% (active),53%,54.5%,47.7%,-38.7% (active),46.8%,48.9%,-10.8% (active),47.7%,33.8%,-4.65% (active),20.7%,-20.1% (active),-52.5% (active),12.5%,40.2%,-7.08% (active)
Oc1[nH]c2ccc(Cl)cc2c1N=Nc1nc(N=Nc2c(O)[nH]c3ccc(Cl)cc23)nc(N2CCCCC2)n1,24.5%,57%,25.9%,38.2%,42.2%,94.5%,22.9%,76.9%,36.2%,101%,81.5%,122%,75.8%,15.5%,51.7%,23.9%,38.7%,47.6%
Cc1ccc2c(n1)C(=O)C(Cl)=C(Nc1ccc(C(C)C)cc1)C2=O,3.93% (active),-21.7% (active),8.76% (active),103%,-74% (active),106%,-53% (active),-55.7% (active),55.6%,49.9%,-47% (active),91.9%,-81.2% (active),-22.8% (active),-56.3% (active),-70.8% (active),3.71% (active),57.8%
COc1ccc(CC(C)=C(c2ccc(OCCN3CCCC3)cc2)c2ccc(OCCN3CCCC3)cc2)cc1,-34% (active),-21.7% (active),-81.6% (active),-91.1% (active),-86.9% (active),-88% (active),-76.5% (active),-81% (active),-47.3% (active),-80.5% (active),-49.9% (active),-69.5% (active),-76.4% (active),-53% (active),-80% (active),-17.6% (active),-80.3% (active),-95.3% (active)
O=C(CSc1nnc(-c2ccc(Cl)cc2)n1-c1ccccc1)Nc1ccc(Cl)cc1,18.6%,31%,31%,37.3%,-55.8% (active),75%,23.3%,57.5%,38.4%,34.7%,30.9%,70.2%,42.3%,58.6%,53.3%,1.07% (active),70.1%,57.6%
O=C(CSc1nc2ccccc2c(=O)n1-c1ccc(Cl)c(Cl)c1)Nc1ccc(S(=O)(=O)Nc2ccc(Cl)nn2)cc1,108%,106%,94%,91.1%,97.7%,88.8%,95.8%,106%,91.2%,99.8%,85.9%,94.4%,97.8%,89.7%,95.6%,92%,95.1%,102%
COc1ccc2[nH]cc(-c3nc(N)nnc3-c3cn(C)c4ccc(Br)cc34)c2c1,9.35% (active),6.31% (active),42.8%,56.5%,63.6%,44%,38.9%,-8.84% (active),16.9%,64.3%,29.3%,39.6%,-8.23% (active),20.9%,12.2%,18.1%,58.9%,23.7%
